Screening data deposited in PubChem by several laboratories.
PPC-1+TRAIL kill: compounds killing PPC-1 cancer cells with TRAIL present, primary screen, TRAIL potentiator project, ATPLite luminescence, uHTS; PPC-1 cells + TRAIL, ATPLite viability luminescence; cell killing (% activity), % at 4 µM or 5 µM; actives 0.41% (n = 220,000);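 active means cell killing above 50% in the first pass at 4 µM, then a duplicate retest at 5 µM averaging 50% or more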;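 further: plate controls were cells with TRAIL plus DMSO for no effect and medium-only wells lacking cells for full effect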
TRAIL sens C8: viability loss with TRAIL in NB7+C8 cells, primary screen, TRAIL sensitizer project, cell-based, ATPlite luminescence. inhibition (viability loss, TRAIL sensitization), % at 10 µM. actives 1% (n = 360,000);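 active means compounds causing at least 50% loss of cell viability in the single-dose screen, relative to plate controls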
TWEAK-Fn14 inh: inhibitors of TWEAK-Fn14 signaling, primary screen, luciferase reporter cells, uHTS; inhibition, % at 10 µM; actives 2% (n = 360,000); AID 1159606, 2016; TWEAK-stimulated Fn14 reporter cells, luciferase luminescence, 8 h; in the data active means inhibition above about 50%
Platelet DG rel: inhibitors of platelet dense granule secretion, primary screen, cell-based, MLPCN, human platelets; AID 1663, 2009; inhibition, %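 (compounds screened at 7.5 µM in platelet-rich plasma)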; actives 0.22% (n = 300,000); human platelet-rich plasma, SFLLRN dense granule ATP release, luminescence;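 active means mean replicate score, as percent of positive control, at or above 50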
HSP90 inh: HSP90 inhibitors, primary screen, cell lysate, luminescence | Heat shock protein HSP 90 (rabbit reticulocyte lysate; luciferase refolding) | Rabbit reticulocyte lysate, luciferase refolding luminescence, 3 h | inhibition, % at 5.6 µM | actives 0.91% (n = 290,000);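 active means inhibition above the screen-wide mean plus 3 SD, computed separately per campaign, cut at about 16% in these data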;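 further: 0% = DMSO wells and 100% = 60 µM geldanamycin wells; inhibitors lower the luminescence because luciferase stays unfolded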
TROY signal inh: inhibitors of TROY-driven NF-kB signaling, primary screen, Q293 LMP1-TROYcd cells, NF-kB luciferase, uHTS | Q293 LMP1-TROYcd NF-kB luciferase reporter, 4 h | actives 0.98% (n = 360,000) | inhibition, % at 10 µM;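 active means compounds whose plate-normalised and pattern-corrected inhibition of the luciferase reporter signal at the single screening dose is 50% or more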
Active calls of the source: *; / = not tested or not shown; ! = not confirmed by another sample. An excerpt weighted towards active compounds, which were near 3.5% of everything screened.

SMILES	PPC-1+TRAIL kill	TRAIL sens C8	TWEAK-Fn14 inh	Platelet DG rel	HSP90 inh	TROY signal inh
COCCNC(=O)/C(C#N)=C/c1cccc(/C=C(\C#N)C(=O)NCCOC)c1	30	28	65*	-6	-4	28
COc1cccc(C(=O)/C=C2\Sc3ccccc3N2C)c1	50	51*	-6	8	0	-22
CCCCN(C(=O)COC(=O)c1ccc(C=O)cc1)c1c(N)n(CCC)c(=O)[nH]c1=O	/	0	-1	/	/	8
COC(=O)c1nn(-c2nc(-c3cccc(OC)c3)cc(C(F)(F)F)n2)cc1[N+](=O)[O-]	1	0	-23	-3	-4	58*
CC(C)c1ccc(CN2CCN(C(=O)CSc3nnnn3C3CC3)CC2)cc1	/	17	27	/	/	24
C=CCOn1c(=O)c(C)[n+]([O-])c2ccccc21	31	-8	-14	4	6	6
Nc1c(C(=O)NC2CC2)sc2nc3c(c(-c4ccco4)c12)CC/C3=C/c1ccco1	33	-11	83*	/	1	8
O=C(NCc1ccc2c(c1)OCO2)c1ccc2c(c1)OCCO2	19	-3	-27	5	3	-44
CC1(C)N=C(N)N=C(N)N1c1ccc(OCCCOc2ccccc2)c(Cl)c1	41	71*	87*	7	-1	6
Cc1ccc(C)c(/C=C/C(=O)c2ccccc(=O)c2O)c1	14	19	32	5	3	5
O=C1C(C=NCc2ccco2)=C(O)c2ccccc21	7	-5	38	28	-1	59*
O=C(NNC(=S)NC(=O)c1ccccc1Cl)c1cccc([N+](=O)[O-])c1	/	1	2	-4	2	15
Cc1ccccc1NCc1ccccc1O	4	-7	14	5	2	10
CC(=O)c1sc(NC(=O)c2cc(=O)c3ccccc3o2)nc1C	38	54*	30	-6	3	-7
CC1CCCCN1CCCNc1ccc(C(CC(N)=O)NC(=O)Cc2ccc(Br)cc2)cc1[N+](=O)[O-] (stereo not given)	/	5	5	14	-3	-3
Cc1ccc(Nc2nc(CSc3nnc(-c4ccccc4C)n3C)cs2)cc1	23	38	1	17	-4	24
CCCN1CCC(N2CCCC(C(=O)O)C2)CC1 (stereo not given)	21	7	61*	-2	6	41
CCOC(=O)C1CCN(S(=O)(=O)c2cccc3nonc23)CC1	1	9	0	3	0	5
O=C(NCc1ccccc1)OC1CC2CC1[C@H]1CCCCN1C2=O (stereo not given in full)	/	-9	8	/	/	-5
COc1cc(NC(=O)CSc2nnc(-c3cc(C)on3)o2)cc(OC)c1	/	-11	2	-9	2	7
Nc1ccc(-c2nc3ccccc3s2)cn1	/	24	4	-22	-4	-54
Cc1c(/C(O)=C2/C(=O)C(=O)N(CCN3CCOCC3)C2c2ccco2)cnn1-c1ccccc1 (stereo not given)	/	7	85*	/	/	74*
O=C(O)/C=C/c1cccc(NC(=O)c2ccc(Cl)cc2)c1	/	21	-12	15	-3	-2
CCN(C(=O)c1ccc(NC(=O)Cc2ccccc2)cc1)c1ccccc1	/	-3	13	2	-5	5
CCN(CC)c1ccc2c(Cl)c(Br)c(=O)oc2c1	39	12	85*	10	-1	43
SMILES	PPC-1+TRAIL kill	TRAIL sens C8	TWEAK-Fn14 inh	Platelet DG rel	HSP90 inh	TROY signal inh
CCCCn1c(SCC(=O)Nc2cccc(OC)c2)nc2ccc(N3CCOCC3)cc2c1=O	16	-15	32	14	5	62*
CCCCn1c(CCl)nc2cc(S(=O)(=O)N3CCOCC3)ccc21	/	69*	4	/	/	4
O=C1C=C(Nc2ccccc2C(=O)O)c2ccccc2C1=O	3	4	-37	-6	2	-24
O=C(NCc1ccc(Cl)cc1)N1CCN(C(=O)c2ccccc2)CC1	/	21	18	/	/	-21
C=C1CCC[C@]2(C)C[C@H]3OC(=O)C(CN4CCCCC4CO)[C@H]3CC12 (stereo not given in full)	/	5	51*	3	7	25
O=C(CSc1nc2ccccc2s1)Nc1ccc(N2CCOCC2)c(Cl)c1	10	2	38	-4	-1	28
c1cc(N2CCOCC2)ccc1-c1ccc2nncn2c1	/	-2	90*	/	/	86*
N#C/C(=N\Nc1ccc(S(=O)(=O)N2CCCCCC2)cc1)C(N)=S	-10	13	68*	-1	0	49
COc1ccc(NC(=O)COC(=O)c2c3c(nc4ccccc24)CCCC3)cc1	14	28	59*	-2	0	42
COc1ccc2cc3c(nc2c1)OCC3	/	-3	14	3	8	-23
CCOC(=O)N1CCN(C(=O)CCCN2C(=O)CSc3nc(C)cc(C)c32)CC1	8	5	12	53*	6	-23
NC(=O)c1ccc2c(c1)OCCO2	20	5	16	-6	0	/
CCOC1=C2CN(S(=O)(=O)c3ccc(C)cc3)C(c3ccccc3)CC2N(S(=O)(=O)c2ccccc2Cl)C(c2ccccc2)C1 (stereo not given)	/	-18	/	/	/	/
N/C(=N\OC(=O)c1ccc(=O)n(Cc2ccccc2)c1)c1ccccn1	5	-8	-14	1	-1	-16
O=C(c1ccc(C(F)(F)F)cc1)N1CCC(=O)N(C(CO)Cc2ccccc2)CC1 (stereo not given)	/	3	70*	3	/	-29
COc1cc2c(cc1OC)-c1cc(N3CCCc4ccccc43)nc(=O)n1CC2	18	-10	-38	14	-1	19
CCN(CC)S(=O)(=O)c1ccc(C(=O)Nn2cnnc2)cc1	/	5	1	1	1	-4
Cc1cc(C(=O)N/N=C/c2ccc(Cl)c([N+](=O)[O-])c2)c(C)n1-c1ccc(F)cc1	4	2	63*	2	2	42
CCn1c(/C=C/c2cc[n+](C)cc2)nc2ccccc21	/	15	9	-2	0	13
O=C(CCl)Nc1ccccc1Sc1ccc(Cl)cc1	-7	95*	88*	-2	5	-15
